Screens as filed in PubChem BioAssay.
A selection: hits, their analogues and other compounds. The true share with any hit is near 21%.
Cycloheximide cs: counter-screen hit for Shiga toxin inhibitors, cycloheximide | cell reporter, cycloheximide protein synthesis inhibition counterscreen | max response, % | hit rate 12% among 300,000 | AID 2314; in the data active = max response mostly above about 13%, no sharp cut-off; inactive = mostly below about 14%; note: read at 38.3 µM for the half of the compounds with a filed dose
Shiga inhibitor: inhibitors of Shiga toxin in Vero cells; hit rate 9.2% among 290,000; inhibition, % at 38.7 µM; Vero cells, Shiga toxin protein synthesis inhibition reporter; in the data active = inhibition mostly above about 28%, no sharp cut-off; inactive = mostly below about 43%
NS1 inh: inhibitors of influenza NS1 protein function. Potency, µM (highest dose often 46.1 µM). hit rate 0.4% among 270,000. AID 2326; calls by dose curve; note: actives are rising curves; nearly all actives have a fitted effect of over 50% in size
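In this qHTS, NS1 from influenza A is expressed in budding yeast, where it slows growth. Cells are switched from glucose to 2% galactose medium (pH 6.0, -URA), treated with compound, and growth recovery is read at OD600.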
Pf growth 48h: inhibits P. falciparum growth in the first generation, 48 h. Potency, µM (doses to about 28.7 µM), usual class: inhibitors. AID 504832. hit rate 5.9% among 310,000. P. falciparum luciferase growth in erythrocytes, 48 h
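Compounds are pin-transferred into medium, infected erythrocytes (2% hematocrit, 0.1% parasitemia final) are added, and plates sit one parasite generation at 37 C in 5% CO2. Detection reagent is then added and luminescence measured.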
Pf growth 96h: P. falciparum growth inhibition at 96 hour, primary screen for plastid delayed-death inhibitors | Potency, µM (titrated, usually from 28.7 µM), most hits filed as inhibitors | P. falciparum luciferase reporter growth, 96 h | hit rate 6.9% among 320,000
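Cell-based qHTS: luciferase-tagged P. falciparum in erythrocytes (2% hematocrit, 0.05% parasitemia final) incubated with compounds for 96 hours, 37 C, 5% CO2; luciferase detection reagent then added and luminescence measured.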
Giardia FBPA inh: inhibitors of Giardia lamblia fructose-1,6-bisphosphate aldolase. purified Giardia FBPA. Potency, µM (titrated, usually from 59.6 µM), hits mostly inhibitors. A8B2U2. hit rate 0.71% among 290,000; note: nearly all actives have a fitted effect of over 55% in size
Target sequence (A8B2U2 whole entry, looked up): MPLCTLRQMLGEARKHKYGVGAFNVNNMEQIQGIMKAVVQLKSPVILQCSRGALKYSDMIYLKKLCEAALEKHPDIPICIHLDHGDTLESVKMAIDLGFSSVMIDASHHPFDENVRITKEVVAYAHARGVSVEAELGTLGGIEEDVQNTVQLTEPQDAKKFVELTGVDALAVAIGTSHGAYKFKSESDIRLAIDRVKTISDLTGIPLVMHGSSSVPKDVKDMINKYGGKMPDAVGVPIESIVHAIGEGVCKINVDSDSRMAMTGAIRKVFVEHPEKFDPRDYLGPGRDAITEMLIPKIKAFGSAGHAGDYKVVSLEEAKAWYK
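40 nM FBPA preincubated 10 min at RT with compound (up to 57.5 uM final), then substrate plus GAPDH/TPI/NAD/arsenate coupling and diaphorase/resazurin added. Fluorescence read after 20 min at RT, 525/598 nm.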
A number is an active result; i = inactive; ? = inconclusive; nt = not tested or not shown; ! = a repeat was not active; [ ] = remark or other dose. Unless noted, calls come from the whole dose curve; as a rule, active = well fitted curve in the direction sought with a large enough effect; inconclusive = small, poorly fitted or top-dose-only effect, or another doubt; inactive = no such curve, though single readings can be large; an effect the other way counts as inactive or inconclusive.

SMILES	Cycloheximide cs	Shiga inhibitor	NS1 inh	Pf growth 48h	Pf growth 96h	Giardia FBPA inh
O=C(Nc1ccc2oc(=O)ccc2c1)c1ccc(-c2cccc(Cl)c2)o1	i	i	i	10µM	?	i
Cc1ccc(NC(=O)c2cccnc2C(=O)O)nc1	i	i	i	i	i	?
COc1ccc(NC(=O)CC2C(=O)N(c3ccc(F)cc3)C(=S)N2NC(=O)c2ccc(Cl)cc2)cc1 (stereo unspecified)	i	i	i	i	i	i
Cc1ccc(-c2c(C(=O)N/N=C/c3cccs3)nnn2-c2nonc2N)cc1	i	i	i	?	1.17µM	nt
COC(=O)CN1C(=S)N(c2ccc(Cl)cc2)C(=O)C1CC(=O)Nc1ccc(F)cc1 (stereo unspecified)	i	i	i	?	?	i
O=C(CCS(=O)(=O)c1ccc2c(c1)NC(=O)CO2)NCc1ccccc1	i	i	i	i	13µM	i
CCOC(=O)[C@@H]1[C@H]2COc3ccc(Br)cc3[C@@H]2N2C(=O)N(c3ccc(F)cc3)C(=O)[C@]12C	i	i	i	?	?	i
CCCOC(=O)/C(=C\C=C\c1ccco1)NC(=O)c1ccccc1	51	115	nt	i	i	i
CC1CN(Cc2csc(-c3ccc(Cl)cc3)n2)CC(C)O1 (stereo unspecified)	i	117	nt	i	i	?
c1coc(CNc2ncnc3nc[nH]c23)c1	i	i	i	i	9.3µM	i
COc1ccc(NC(=O)CC2C(=O)N(CCc3ccccc3)C(=S)N2Cc2cccnc2)cc1 (stereo unspecified)	i	i	i	11.7µM	13.1µM	i
S=C(S)N1CCNCC1	nt	nt	nt	i	i	nt
Clc1ccc(OCc2nnc3n2CCCCC3)c(Cl)c1	27.9	55.7	i	i	i	i
O=c1oc(-c2ccc(C(F)(F)F)cc2)nn1Cc1cc(Cl)ccc1O	i	i	nt	nt	nt	i
COc1cc2ccccc2cc1C(=O)NC(=S)Nc1cccc(C(=O)O)c1C	i	i	i	i	i	i
COc1cccc(-n2nnc3c(=O)n(Cc4ccccc4F)cnc32)c1	i	i	i	i	i	i
Cc1cc2c(cc1S(=O)(=O)NCc1ccc(N(C)C)cc1)OCC(=O)N2	i	i	i	i	?	i
COc1ccc2c(c1OC)C(=O)O[C@H]2[C@@H]1c2cc3c(cc2CCN1C)OCO3	nt	nt	nt	i	15µM!	nt
Cc1cccc(C(=O)N2CCCC(N3CCN(c4cccc(Cl)c4)CC3)C2)n1 (stereo unspecified)	21	i	i	i	i	nt
Cc1cc(Br)ccc1S(=O)(=O)NCc1ccccc1	i	i	i	?	?	i
Cc1ccc(-c2nnn(CC(=O)N3c4ccccc4CCc4ccccc43)n2)cc1	i	i	?	10µM	?	i
S=C(S)N1CCCC1	nt	nt	i	10.4µM	?	12.6µM
OCCN1CC(O)C(O)C(O)C1CO (stereo unspecified)	nt	nt	nt	i	i	i
Cc1ccc(SC(=O)c2c([N+](=O)[O-])c(C)nn2C)cc1	12	i	i	i	i	i
O=C(Nc1ccnn1C1CCN(CC2CC=CCC2)CC1)c1ccccc1Cl (stereo unspecified)	i	i	i	?	i	i
SMILES	Cycloheximide cs	Shiga inhibitor	NS1 inh	Pf growth 48h	Pf growth 96h	Giardia FBPA inh
COc1ccc(Cl)cc1NC(=O)COC(=O)CCNS(=O)(=O)c1cccs1	nt	nt	nt	i	i	nt
O=C(Cn1nnc(-c2ccc(CN3CCOCC3)cc2)n1)N1CCCc2ccccc21	i	i	i	?	2.6µM	i
Nc1nonc1-n1nnc(C(=O)N/N=C/c2cccs2)c1-c1ccc2c(c1)OCO2	i	i	i	0.928µM	0.294µM	nt
CCc1ccc(NC(=S)NC2CC3CCCC(C2)N3Cc2ccccc2)cc1 (stereo unspecified)	i	i	i	6.6µM	?	i
COc1ccccc1Cn1c(=O)c2ccccc2n2c(Sc3ncnc4sccc34)nnc12	i	i	i	?	i	i
COC(=O)c1ccc(C(NC(=O)OCc2ccccc2)/C(=C/[C@@H](C)C(=O)NCc2ccc(S(C)(=O)=O)cc2)c2cccnc2)cc1 (stereo partly specified)	nt	nt	nt	nt	nt	i
O=C(O)c1ccc2cccnc2n1	i	i	nt	i	i	5.6µM
CCNC(=O)CC1C(=O)N(c2ccccc2)C(=O)N1CCc1ccc(OC)cc1 (stereo unspecified)	i	i	i	i	11.7µM	i
O=C(CCc1nnc(CCCc2ccccc2)o1)NC(C1CC1)C1CC1	33.4	55.2	i	i	i	i
CCOC(=O)c1nnn(-c2nonc2N)c1CSc1ccccc1	i	i	i	nt	3.29µM	i
CCOC(=O)[C@@H]1[C@H]2COc3ccc(Br)cc3[C@H]2N2C(=O)N(c3cccc(F)c3)C(=O)[C@]12C	i	i	i	?	13µM	i
O=C(NCc1n[nH]c(=S)n1-c1ccc(Cl)c(Cl)c1)c1ccco1	i	i	i	?	15µM	nt
CCCCN(C)S(=O)(=O)c1ccc(C(=O)N(CCN(C)C)c2nc3ccc(C)cc3s2)cc1	20	44	nt	i	i	i
Cc1ccc(NC(=O)/C(C#N)=C(\N)C(Cl)(Cl)Cl)nc1	38	76	nt	i	i	i
COc1ccc(C(=O)Nc2ccccc2NC(=O)c2ccco2)cc1OC	i	i	i	i	i[5.75 µM]	i
CC1(C)C(C(=O)O)N2C(=O)CC2S1(=O)=O (stereo unspecified)	i	i	nt	nt	nt	i
CNC(=S)NC1CC2CCC(C1)N2Cc1ccccc1 (stereo unspecified)	i	i	i	i	i	i
COc1cc(NC(=O)c2ccc(NC3=NC4CS(=O)(=O)CC4S3)cc2)cc(OC)c1OC (stereo unspecified)	i	i	i	i	?	i
Cc1ccccc1NC(=O)CSc1nnc2ccc(-c3cccnc3)nn12	nt	nt	nt	?	i	nt
COc1cc(NC(=O)C2CSC3(C)CCC(=O)N23)c(OC)cc1Cl (stereo unspecified)	nt	nt	nt	?	i	nt
O=C(O)c1cccc(Cl)n1	i	i	i	i	i	i
O=C(CSc1ccc(-c2ccco2)nn1)Nc1ccccc1F	i	i	i	i	i	nt
COc1ccc(C)cc1NC(=O)CNC(C)C(=O)Nc1cc(Cl)ccc1Cl (stereo unspecified)	i	i	nt	?	?	i
NC(=S)N/N=C1\CC(c2ccc3c(c2)OCCO3)Oc2ccc(F)cc21 (stereo unspecified)	i	i	i	?	12µM	i
Cc1nc(C(C)NC(=O)CCc2nnc(CCCc3ccccc3)o2)c(C)s1 (stereo unspecified)	31.7	74.8	i	i	i	i
COC(=O)c1ccc(NC(=O)CC2C(=O)N(c3ccc(C)cc3)C(=O)N2CC(C)C)cc1 (stereo unspecified)	i	i	i	nt	?	i
